A short description of assay [1]: small molecules captured by biotinylated probe aFSTL3 – biochemical, small-molecule microarray, fluorescence 635/667, stem cell growth factor project, primary screen (AID 1064).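 Also: measures binding of the biotinylated anti-FSTL3 antibody to printed compounds.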 To be noted: higher = more signal.
Assay [2] can be described thus: binders from COS7 lysate, DM2A8 probe, primary screen, torsin A project, cell lysate, small-molecule microarray, fluorescence 635/667 (AID 1065). The settings on record: higher = more signal, COS7 lysate expressing mutant human TOR1A.
The nature of assay [3]: small molecules captured by biotinylated probe aFGF2 – biochemical, small-molecule microarray, fluorescence 635/667, stem cell growth factor project, primary screen (AID 1067).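 Also: measures binding of biotinylated aFGF2 protein to printed compounds on slides; z-score merges feature fluorescence and signal-to-noise across triplicate slides.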 To be noted: higher = more signal.
The nature of assay [4]: small molecules captured by biotinylated probe aFGF10 – biochemical, small-molecule microarray, fluorescence 635/667, stem cell growth factor project, primary screen (AID 1071).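 Also: score merges 667 nm spot intensity and signal to noise from triplicate slides.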 To be noted: higher = more signal.
Assay [5] has as its target Neurogenic locus notch homolog protein 2 (Homo sapiens) (UniProt Q04721). The assay can be described thus: small molecules binding Notch2 protein – biochemical, small-molecule microarray, 635 nm fluorescence, stem cell growth factors, primary screen (AID 1073). To be noted: higher = more signal.
Assay [6] addresses Pro-neuregulin-1, membrane-bound isoform (Homo sapiens) (UniProt Q02297). The assay can be described thus: small molecules binding neuregulin-1 protein – biochemical, small-molecule microarray, fluorescence 635/667, psychiatric disease protein project, primary screen (AID 1075).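 Also: score combines 667 nm spot fluorescence with signal to noise.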 The settings on record: NRG1 binding, 635 nm fluorescence, higher = more signal.
For assay [7], the system named is Neuregulin-1 EGF-like domain. In words: small molecules binding NRG1 EGF domain – biochemical, small-molecule microarray, 635 nm fluorescence, primary screen (AID 1081).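 Also: binding of the protein to compounds printed on small-molecule microarray slides.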 The settings on record: higher = more signal.
A short description of assay [8]: FRG1 expression reporter modulators in myotubes – cell-based, C2C12 myotubes, firefly/Renilla luciferase, luminescence, FRG1 inhibition for FSHD, primary screen (AID 1084). To be noted: FRG1 promoter luciferase, higher = more signal, called active from +8 up or from −8 down.
The nature of assay [9]: small molecules captured by biotinylated probe aFST – biochemical, small-molecule microarray, fluorescence 635/667, stem cell growth factor project, primary screen (AID 1086).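 Also: score merges 667 nm fluorescence with signal-to-noise of each printed compound spot.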 To be noted: higher = more signal.
A short description of assay [10]: binders of probe aHhip on microarray, primary screen, stem cell growth factor project, biochemical, small-molecule microarray, fluorescence 635/667 (AID 1087).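 Also: score merges spot fluorescence at 667nm with spot signal to noise ratio.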 The settings on record: higher = more signal.
The subject of assay [11] is PRMT1 (protein arginine N-methyltransferase 1). The assay can be described thus: small molecules binding arginine methyltransferase PRMT1 – biochemical, small-molecule microarray, 635 nm fluorescence, primary screen (AID 1088).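 Also: binding of Prmt1 protein to compounds spotted on small-molecule microarray slides.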 To be noted: higher = more signal.
A short description of assay [12]: growth effects on S. cerevisiae YJM789 – YJM789 clinical isolate, OD600, 24 h, basal, primary screen (AID 1089).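 Also: growth of clinical yeast isolate S. cerevisiae YJM 789 seeded 1000 cells per well; test concentration not given here.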 The settings on record: higher = more signal, called active from +8 up or from −8 down.
A short description of assay [13]: S. pombe growth modifiers, basal conditions – strain 972, OD600, 24 h, no modulator, primary screen (AID 1090).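 Also: basal condition with compound alone and no growth modifier present; test concentration not given here.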 To be noted: S. pombe 972 growth, higher = more signal, called active from +8 up or from −8 down.
Assay [14] in a line: budding yeast growth modifiers under rapamycin – strain BY4716, OD600, 96 h, primary screen (AID 1091). Also: test concentration not given here. To be noted: S. cerevisiae BY4716 + rapamycin, higher = more signal, called active from +8 up or from −8 down.
Assay [15] has as its target Torsin-1A-interacting protein 2 (Homo sapiens) (UniProt Q8NFQ8). In words: small molecules binding lysate-expressed LULL1 – cell lysate, human LULL1 lysate, 635/667 nm fluorescence, primary screen (AID 1092).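 Also: probe is lysate of COS7 cells overexpressing human LULL1; score merges per-feature 667 nm fluorescence with signal-to-noise.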 To be noted: small-molecule microarray, hLULL1 lysate binding, 635 nm fluorescence; higher = more signal.
Assay [16] can be described thus: optical density change of DRC41 E. coli – strain DRC41, OD650, 24 h, E. coli filamentation project, primary screen (AID 1093).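 Also: MC1000 strain lacking acrAB efflux and sulA so SOS filamentation is blocked; test concentration not given here.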 To be noted: E. coli DRC41 growth, higher = more signal, called active from +8 up or from −8 down.
A short description of assay [17]: probe aLefty2 binding to arrayed compounds – biochemical, biotinylated probe, 635/667 nm fluorescence, primary screen (AID 1094).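 Also: score merges spot fluorescence near 667 nm with spot signal-to-noise ratio.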 The settings on record: small-molecule microarray, higher = more signal.
For assay [18], the system named is Noggin (protein binding on small-molecule microarray). In words: small molecules binding Noggin protein – biochemical, 635/667 nm fluorescence, primary screen (AID 1095).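 Also: score merges 667 nm feature fluorescence with signal to noise over triplicate slides.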 The settings on record: 635 nm fluorescence, higher = more signal.
In assay [19] the target is Neurogenic locus notch homolog protein 3 (Homo sapiens) (UniProt Q9UM47). In words: small molecules binding NOTCH3 protein – biochemical, 635/667 nm fluorescence, primary screen (AID 1096). The settings on record: small-molecule microarray, 635 nm fluorescence, higher = more signal.
A short description of assay [20]: probe aEGFR binding to arrayed compounds – biochemical, biotinylated probe, 635/667 nm fluorescence, primary screen (AID 1097).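 Also: probe is a biotinylated anti-EGFR antibody binding compounds printed on slides; score combines fluorescence near 667 nm and signal to noise of each spot.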 To be noted: small-molecule microarray, higher = more signal.

Results on 5 molecules are retold here after PubChem BioAssay.

The source made the active and inactive calls.

Sequence of Torsin-1A-interacting protein 2 (Homo sapiens) (Q8NFQ8 whole entry, looked up): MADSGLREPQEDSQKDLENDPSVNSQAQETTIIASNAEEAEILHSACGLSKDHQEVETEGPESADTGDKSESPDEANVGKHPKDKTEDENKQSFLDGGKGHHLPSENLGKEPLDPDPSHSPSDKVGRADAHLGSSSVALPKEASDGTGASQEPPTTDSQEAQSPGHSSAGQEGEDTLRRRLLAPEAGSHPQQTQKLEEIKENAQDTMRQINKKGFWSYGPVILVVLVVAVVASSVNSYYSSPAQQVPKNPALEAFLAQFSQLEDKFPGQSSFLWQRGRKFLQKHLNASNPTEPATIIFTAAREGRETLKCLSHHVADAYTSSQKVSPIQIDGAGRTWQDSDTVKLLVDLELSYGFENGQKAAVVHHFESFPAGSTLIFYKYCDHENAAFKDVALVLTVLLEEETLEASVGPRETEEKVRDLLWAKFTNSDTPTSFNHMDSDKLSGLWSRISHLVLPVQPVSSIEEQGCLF
Sequence of Pro-neuregulin-1, membrane-bound isoform (Homo sapiens) (Q02297 whole entry, looked up, the tested form may be a part, canonical isoform): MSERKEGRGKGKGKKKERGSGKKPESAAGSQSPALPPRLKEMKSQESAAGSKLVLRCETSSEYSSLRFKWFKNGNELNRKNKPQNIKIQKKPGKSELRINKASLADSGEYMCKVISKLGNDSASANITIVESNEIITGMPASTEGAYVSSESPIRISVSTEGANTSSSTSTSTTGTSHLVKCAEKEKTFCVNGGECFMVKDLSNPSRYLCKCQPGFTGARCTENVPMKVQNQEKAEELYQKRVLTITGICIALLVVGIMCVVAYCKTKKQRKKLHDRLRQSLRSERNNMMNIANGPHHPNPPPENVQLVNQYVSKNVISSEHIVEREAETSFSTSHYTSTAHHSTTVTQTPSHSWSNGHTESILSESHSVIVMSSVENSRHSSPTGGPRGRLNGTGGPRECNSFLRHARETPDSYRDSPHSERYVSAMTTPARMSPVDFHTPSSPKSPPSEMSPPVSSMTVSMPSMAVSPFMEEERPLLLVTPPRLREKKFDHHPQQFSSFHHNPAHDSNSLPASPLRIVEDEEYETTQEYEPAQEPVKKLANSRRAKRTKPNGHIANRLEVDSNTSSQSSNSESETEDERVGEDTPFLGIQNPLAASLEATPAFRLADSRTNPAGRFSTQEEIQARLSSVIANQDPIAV
Sequence of Neurogenic locus notch homolog protein 3 (Homo sapiens) (Q9UM47 whole entry, looked up): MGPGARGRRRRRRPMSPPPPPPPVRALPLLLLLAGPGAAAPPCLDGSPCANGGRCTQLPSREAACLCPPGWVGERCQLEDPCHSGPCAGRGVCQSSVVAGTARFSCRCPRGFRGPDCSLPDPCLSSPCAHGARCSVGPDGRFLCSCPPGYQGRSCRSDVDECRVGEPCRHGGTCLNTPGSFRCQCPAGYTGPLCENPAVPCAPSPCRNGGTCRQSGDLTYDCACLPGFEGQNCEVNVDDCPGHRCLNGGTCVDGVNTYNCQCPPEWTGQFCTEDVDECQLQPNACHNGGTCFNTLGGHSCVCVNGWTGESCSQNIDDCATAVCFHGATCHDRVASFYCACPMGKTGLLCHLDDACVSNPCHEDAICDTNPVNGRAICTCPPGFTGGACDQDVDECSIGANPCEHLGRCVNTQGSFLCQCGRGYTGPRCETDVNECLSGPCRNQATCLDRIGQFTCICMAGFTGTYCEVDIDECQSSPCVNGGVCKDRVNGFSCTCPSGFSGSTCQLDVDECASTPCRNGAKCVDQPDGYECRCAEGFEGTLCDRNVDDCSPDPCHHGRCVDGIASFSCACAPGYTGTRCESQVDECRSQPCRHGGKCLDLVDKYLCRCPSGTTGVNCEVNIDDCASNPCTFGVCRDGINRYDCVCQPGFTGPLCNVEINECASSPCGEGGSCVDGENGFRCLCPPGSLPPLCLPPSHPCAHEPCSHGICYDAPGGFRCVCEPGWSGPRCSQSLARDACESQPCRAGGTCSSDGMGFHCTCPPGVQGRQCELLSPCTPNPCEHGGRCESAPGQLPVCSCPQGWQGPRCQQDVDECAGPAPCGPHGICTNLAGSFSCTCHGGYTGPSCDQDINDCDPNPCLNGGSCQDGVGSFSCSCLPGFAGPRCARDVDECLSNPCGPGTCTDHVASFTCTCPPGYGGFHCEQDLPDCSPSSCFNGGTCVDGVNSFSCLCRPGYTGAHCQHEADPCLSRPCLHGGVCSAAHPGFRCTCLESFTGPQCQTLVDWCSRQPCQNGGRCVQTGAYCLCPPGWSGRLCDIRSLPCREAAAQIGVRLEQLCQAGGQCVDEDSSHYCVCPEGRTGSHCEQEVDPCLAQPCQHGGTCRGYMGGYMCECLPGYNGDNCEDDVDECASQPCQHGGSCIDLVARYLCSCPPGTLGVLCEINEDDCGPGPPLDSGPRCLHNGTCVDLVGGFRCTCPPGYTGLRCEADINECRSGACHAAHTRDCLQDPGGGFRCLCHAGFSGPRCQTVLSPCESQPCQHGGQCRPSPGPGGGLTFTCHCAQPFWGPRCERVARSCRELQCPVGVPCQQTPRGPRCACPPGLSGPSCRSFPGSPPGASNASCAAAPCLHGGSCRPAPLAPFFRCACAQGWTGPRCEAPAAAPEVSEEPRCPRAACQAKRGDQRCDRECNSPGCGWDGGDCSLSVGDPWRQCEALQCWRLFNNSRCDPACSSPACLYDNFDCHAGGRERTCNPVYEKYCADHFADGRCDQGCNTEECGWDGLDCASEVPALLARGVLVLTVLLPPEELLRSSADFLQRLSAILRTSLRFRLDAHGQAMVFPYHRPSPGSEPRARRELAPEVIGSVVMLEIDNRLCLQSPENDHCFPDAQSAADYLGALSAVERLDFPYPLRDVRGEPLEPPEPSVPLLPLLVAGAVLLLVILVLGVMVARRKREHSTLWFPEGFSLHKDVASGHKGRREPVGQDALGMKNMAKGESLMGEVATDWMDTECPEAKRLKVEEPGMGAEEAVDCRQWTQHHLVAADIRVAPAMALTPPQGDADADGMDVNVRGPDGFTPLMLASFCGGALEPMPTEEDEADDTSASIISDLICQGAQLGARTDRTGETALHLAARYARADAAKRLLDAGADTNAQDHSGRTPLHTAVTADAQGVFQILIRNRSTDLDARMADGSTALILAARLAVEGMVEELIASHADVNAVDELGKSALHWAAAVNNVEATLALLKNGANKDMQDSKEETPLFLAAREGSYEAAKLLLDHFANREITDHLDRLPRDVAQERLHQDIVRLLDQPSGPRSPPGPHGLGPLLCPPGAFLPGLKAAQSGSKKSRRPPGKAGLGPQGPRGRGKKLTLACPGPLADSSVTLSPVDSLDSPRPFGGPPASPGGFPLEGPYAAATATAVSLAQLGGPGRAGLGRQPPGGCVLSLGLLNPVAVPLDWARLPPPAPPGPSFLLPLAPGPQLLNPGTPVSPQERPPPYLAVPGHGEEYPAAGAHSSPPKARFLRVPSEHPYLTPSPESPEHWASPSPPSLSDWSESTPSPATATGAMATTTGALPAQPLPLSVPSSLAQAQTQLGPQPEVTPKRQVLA

Take `COCCOC(=O)N1C(=O)[C@@]2(c3cc(C#CCNC(N)=O)ccc31)[C@H](C(=O)N1CCN(c3ncccn3)CC1)[C@H]1C(=O)O[C@H](c3ccccc3)[C@H](c3ccccc3)N1[C@@H]2c1ccccc1OCCO`: the composite z-score stood at 0.397 in assay [1]; 0.242 in assay [2]; 0.0811 in assay [3]; 0.947 in [4]; 1.12 in assay [5]; 0.727 in [6]. The composite z-score in assay [7] was 1.09; in [9], 1.28; in assay [10] it was -0.204; in assay [11], 1.47; in [15], 1.79; in assay [17], 0.181. Also, the composite z-score in assay [18] was 0.808; in assay [19], 1.12; in assay [20] it was -0.0286. Besides, the z-score was -0.311 (inactive) in assay [8]; 2.12 (inactive) in assay [12]; 1.71 (inactive) in assay [13]; 4.95 (inactive) in [14]; 1.72 (inactive) in assay [16].

Turning to `C=CCOC(=O)[C@@H]1[C@H]2C(=O)O[C@H](c3ccccc3)[C@H](c3ccccc3)N2[C@H](c2ccc(OCCOC(=O)[C@@H]3C[C@@H]4C(=O)N[C@@H](Cc5ccccc5)C(=O)N4[C@@H]3c3cccc(OCCO)c3)cc2)[C@@]12C(=O)Nc1ccc(I)cc12`, the composite z-score was 0.224 in assay [1]; 0.63 in [2]; -0.0566 in assay [3]; 0.764 in [4]; 1.03 in [5]; 1.03 in assay [6]. In addition, the composite z-score was 1.06 in assay [7]; 0.043 in [9]; -0.0196 in assay [10]; 1.53 in assay [11]; 1.83 in assay [15]; -0.0286 in assay [17]. Also, the composite z-score was 1.5 in assay [18], 0.974 in assay [19] and 0.0042 in [20]. Besides, the z-score in [8] is 1.06 (inactive); in [12], 1.39 (inactive); in assay [13], 2.04 (inactive); in assay [14], 4.55 (inactive); in [16], 0.0087 (inactive).

Take `N#Cc1ccc(NN2C(C(O)C3CCCCC3)C=CC3C(=O)N(c4ccccc4)C(=O)C32)cc1` (stereo not given): the composite z-score in [1] is 0.0086; in [2] it was -0.433; in assay [3], 0.0429; in assay [4] it was 0.461; in assay [5], 1.58; in assay [6], 1.31. Besides, the composite z-score in [7] worked out at 1.33; in assay [9], 1.38; in assay [10], 0.754; in assay [11] it was 1.45; in assay [15], 3.26; in assay [17], 0.217. Also, the composite z-score in [18] was -0.0519; in [19], 1.03; in assay [20], 0.0065. In addition, the z-score was -0.585 (inactive) in assay [8]; -0.21 (inactive) in [12]; 0.661 (inactive) in [13]; 2.46 (inactive) in [14]; -1.08 (inactive) in [16].

Take `CC(C)(C)OC(=O)CC[C@@]1(C(=O)O)N=C(c2ccc(OCCCO)cc2)O[C@@H]1c1ccccc1N=[N+]=[N-]`: the composite z-score was 1.09 in [1]; 1.56 in assay [2]; 0.0918 in assay [3]; 1.11 in [4]; 0.984 in [5]; 1 in assay [6]. In addition, the composite z-score in [7] was 1.15; in [9] it was 0.457; in [10], -0.277; in assay [11] it was 1.15; in [15], 2.15; in assay [17], 0.553. The composite z-score was -0.569 in assay [18], 0.104 in [19] and 0.325 in assay [20]. For the same molecule, the z-score in assay [8] is 6.94 (inactive); in assay [12] it was 0.949 (inactive); in [13], 0.419 (inactive); in [14], -0.286 (inactive); in assay [16] it was 0.484 (inactive).

In the case of `C=CCNC(=O)[C@@H]1[C@H]2C(=O)O[C@H](c3ccccc3)[C@H](c3ccccc3)N2[C@H](c2ccc(O)cc2)[C@@]12C(=O)N(C(=O)OCCOC)c1ccccc12`, the composite z-score in assay [1] is -0.0042; in assay [2] it was 1.11; in assay [3] it was -0.0434; in assay [4] it was 0.558; in [5], 0.369; in assay [6], 1.51. For the same molecule, the composite z-score in [7] was 1.23; in [9] it was 0.376; in [10], -0.0994; in assay [11], 1.53; in assay [15] it was 3.25; in assay [17] it was -0.0458. Moreover, the figures for the composite z-score in [18], in [19] and in assay [20] were 0.559, 0.509 and -0.14, respectively. The z-score in assay [8] is 0.993 (inactive); in assay [12], 0.655 (inactive); in assay [13], 0.625 (inactive); in assay [14], 2.8 (inactive); in [16] it was 1.11 (inactive).
